uPA surface inh = blocks generation of uPA at the cell surface | 0.31% of 330,000 active | Potency, µM (series often up to 38.3 µM), without a hit: at the top dose activity change, negative = inhibition, usual class: inhibitors | cell surface uPA generation assay, qHTS; active means well fitted inhibition curve with a large enough effect; inconclusive means small, poorly fitted or top-dose-only effect; inactive means no such curve, though single readings can be large or run the other way; tested in mouse RAW 264.7 cells; further: potency means the concentration at half of the fitted maximal effect; nearly all actives have a fitted effect of over 55% in size
DT40 TDP1 CPT = DT40-hTDP1 cell growth loss with CPT. AID 686979. 12% of 420,000 active. Potency, µM (highest dose often 46.2 µM), inactives show top-dose activity change, negative = growth inhibition, actives largely listed as inhibitors. chicken DT40 Tdp1-/-;hTDP1 cells + 20 nM CPT, ATP luminescence, 48 h; further: potency means the concentration at half of the fitted maximal effect; nearly all actives have a fitted effect of over 55% in size
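Cell growth measured by CellTiter-Glo luminescence after a minimum 48 h, 37 C compound exposure with 20 nM CPT in Tdp1-knockout DT40 cells stably expressing hTDP1, seeded 400/well; qHTS titration format.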
DT40 TDP1 no CPT = qHTS for Inhibitors of human tyrosyl-DNA phosphodiesterase 1 (TDP1): qHTS in cells in absence of CPT | DT40 Tdp1-/- hTDP1 cells, no CPT, ATP luminescence, 48 h | 15% of 420,000 active | AID 686978, 2013 | Potency, µM (top dose mostly 46.2 µM), for inactives: at the highest dose activity change, negative = growth inhibition, usual class: inhibitors; further: potency means the concentration at half of the fitted maximal effect; nearly all actives have a fitted effect of over 55% in size
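Cells were dispensed at 400 per well, compounds added by pin tool, plates incubated ≥48 hr at 37 °C, then CellTiter-Glo added for 30 min at room temperature before luminescence reading. Line: DT40 Tdp1-/- complemented with hTDP1; camptothecin omitted.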
HT1080NT lethal = kills 2HG-producing HT-1080-NT fibrosarcoma cells; HT-1080-NT fibrosarcoma viability, CellTiter-Glo ATP luminescence, 48 h; Potency, µM (doses to about 46.1 µM), for the others: at the highest dose activity, negative = less viability, most hits filed as cytotoxic; 1.6% of 360,000 active;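 further: NT is the 2HG producing partner of a matched IDH1 knockdown line; potency means the concentration at half of the fitted maximal effect; 0% = DMSO-treated cells and -100% = media-only wells without cells; nearly all actives have a fitted effect of over 55% in size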
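Fibrosarcoma NT cells, 750 per well in 5% FBS RPMI, were exposed to compound for 48 hours. Viability: CellTiter-Glo luminescence.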
HT1080 IDH1KD tx = HT-1080 IDH1 knockdown cell toxicity (counter line). 2% of 360,000 active. HT-1080 IDH1 knockdown viability, ATP luminescence, 48 h. Potency, µM (series often up to 46.1 µM), for the others: top-dose activity, negative = toxicity, hits mostly cytotoxic;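 further: potency means the concentration at half of the fitted maximal effect; 0% = DMSO wells and -100% = cell-free medium wells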
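HT-1080-IDH1KD cells (IDH1 knocked down), 750/well in RPMI with 5% FBS, treated with compound 48 h at 37 degrees C. Viability by CellTiter-Glo luminescence, normalised to DMSO and no-cell wells; concentration-response curves classed.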
IL-1B inflam inh = blocks inflammasome-driven IL-1 beta release | AID 743279 | THP-1 LPS/ATP IL-1B secretion, AlphaLISA, 16 h; stronger effect = lower value | 4.7% of 360,000 active | activity change, % at 57.5 µM; in the data active means activity change below about -50%; inconclusive means mostly about -30% to -49%
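THP-1 cells pretreated 1 hr with compounds (up to 57.5 uM final), then stimulated with LPS (250 ng/mL final) plus ATP (1.25 mM final); secreted IL-1B measured by AlphaLISA after 16 hr, decreased signal indicating inhibition.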
* marks the source's active call; other numbers are inactive results; ? = inconclusive; · = not tested or not shown. Sampled rows, rich in hits. Any-hit rate of the full collection: about 19%. Unless noted, the call rests on the fitted dose curve; in most records, active means well fitted curve in the direction sought with a large enough effect; inconclusive means small, poorly fitted or top-dose-only effect, or another doubt; inactive means no such curve, though single readings can be large; an effect the other way counts as inactive or inconclusive. Unless noted, on the % scale 0 is the no-effect control and ±100 the full control effect.

SMILES	uPA surface inh	DT40 TDP1 CPT	DT40 TDP1 no CPT	HT1080NT lethal	HT1080 IDH1KD tx	IL-1B inflam inh
COc1ccc(C2=NN(C(=O)CSc3cn(C)c4ccccc34)C(c3ccc(OC)cc3)C2)cc1 (configuration not stated)	?	?	?	-19.5%	-21.7%	?
Cc1ccc([N+](=O)[O-])cc1N=Nc1c(C)[nH]n(C(N)=S)c1=O	-11.4%	-8.3%	-0.8%	-4.4%	9.2%	8.3
Cc1c(NC(=O)c2ccc(C(=O)Nc3c(C)n(C)n(-c4ccccc4)c3=O)cc2)c(=O)n(-c2ccccc2)n1C	1.7%	?	-2.3%	2.0%	-2.9%	30.4
O=C(Nc1ccccc1)C1=C[C@H](C2CCCCC2)C[C@H](OCc2ccc(CO)cc2)O1	-10.4%	?	?	-15.4%	-17.4%	-51.0*
COc1ccc(/C=N/NC(=O)c2cccnc2)cc1CSc1ccccn1	-19.9%	6.51µM*	6.51µM*	23.1µM*	11.6µM*	60.4
Cc1cc2nc(/N=C(\N)NC(=O)C(C)C)nc(C)c2cc1C	-4.6%	?	?	-25.2%	-15.4%	-93.5*
O=C(CSc1nnc(COc2ccc(F)cc2)o1)N1c2ccccc2CCc2ccccc21	-9.1%	?	16.4µM*	-23.2%	?	-11.8
Cc1ccc(NC(=O)c2ccc(NCCCN3CCC(C)CC3)c([N+](=O)[O-])c2)cc1F	-3.8%	4.61µM*	8.2µM*	?	?	?
Cc1cc(NC(=O)COC(=O)c2ccccc2OCCOc2ccccc2)ccc1Br	·	-9.1%	?	5.2%	0.6%	·
COc1ccc2c(c1)CCCN2S(=O)(=O)c1ccc(Cl)cc1	?	23.1µM*	14.6µM*	-3.2%	-24.3%	8.7
CC(=O)c1ccc(NC(=O)c2cc(C)nc3c2c(C)nn3-c2ccc(C)cc2)cc1	·	-23.5%	-22.6%	·	·	·
Clc1nnc(N2CCCCC2)c2ccccc12	-14.1%	?	?	-6.0%	-8.6%	-81.3*
CCCN1CNc2c(c(=O)[nH]c(=S)n2CCc2ccc(OCC)c(OCC)c2)C1	·	-19.8%	?	1.8%	1.9%	·
CCCCCN1CC(=O)N2Cc3[nH]c4ccccc4c3C[C@H]2C1=O	-6.6%	-15.7%	-15.3%	13.3%	-4.9%	-58.9*
CCCOc1ccc(N2CC(C(=O)NC3=NCCS3)CC2=O)cc1 (configuration not stated)	0.9%	-0.4%	-10.1%	16.1%	12.8%	0.1
Cc1c(N)nc([C@H](CC(N)=O)NC[C@H](N)C(N)=O)nc1C(=O)N[C@H](C(=O)N[C@H](C)[C@@H](O)[C@H](C)C(=O)N[C@H](C(=O)NCCc1nc(-c2nc(C(=O)NCCCCN=C(N)N)cs2)cs1)[C@@H](C)O)[C@@H](O[C@@H]1O[C@@H](CO)[C@@H](O)[C@H](O)[C@@H]1O[C@H]1O[C@H](CO)[C@@H](O)[C@H](OC(N)=O)[C@@H]1O)c1cnc[nH]1	·	1.19µM*	0.944µM*	·	·	·
CCCn1c(SCc2nc(-c3cc(OC)ccc3OC)no2)nnc1-c1ccc(Cl)cc1	·	13µM*	14.6µM*	·	·	·
Cc1ccc(-n2nc(C(C)(C)C)cc2NC(=O)Nc2ccc(OCCN3CCOCC3)c3ccccc23)cc1	·	-111.8%	?	·	·	·
Cc1cccc(N2CCN(C(=O)c3c(C)oc4ncnc(N5CCOCC5)c34)CC2)c1C	·	0.2%	-21.5%	·	·	·
Cc1ccc(NC(=O)NCCOCCn2c(=O)oc3ccccc32)c(C)c1	·	4.61µM*	5.8µM*	·	·	·
COC(=O)c1cccc(S(=O)(=O)N2CCC(NC(=O)NC34CC5CC(CC(C5)C3)C4)CC2)c1	4.9%	23.1µM*	20.6µM*	1.4%	-0.8%	-13.3
O=C(NCCS(=O)(=O)NCc1cccnc1)c1ccccc1	-3.4%	6.2%	-5.8%	-0.3%	0.8%	0.7
O=C(Cc1ccccc1)N/N=C/c1cccs1	1.3%	-7.9%	-21.2%	3.6%	5.6%	2.5
Clc1cccc(-c2noc3ncnc(Nc4ccc5c(c4)OCO5)c23)c1	-21.8%	-28.1%	?	-0.5%	0.4%	-4.7
CC(C)=CCc1cc(-c2oc3cc(O)cc(O)c3c(=O)c2O)ccc1O	8.9%	?	?	-0.6%	-8.5%	15.1
SMILES	uPA surface inh	DT40 TDP1 CPT	DT40 TDP1 no CPT	HT1080NT lethal	HT1080 IDH1KD tx	IL-1B inflam inh
CC(C)COC(=O)C(C#N)c1nc2ccccc2nc1N1CCN(Cc2ccccc2)CC1 (configuration not stated)	2.6%	?	?	8.8%	14.6%	-12.2
Cc1ccc(NS(=O)(=O)c2ccc(C(=O)NC3CCN(Cc4ccccc4)CC3)cc2)cc1	?	14.6µM*	14.6µM*	?	-25.9%	-93.5*
COc1ccccc1C(C(=O)c1ccccc1)c1ccc(O)cc1 (configuration not stated)	·	?	?	-29.7%	-17.1%	?
CN(CCOc1ccccc1)C(=O)c1ccc(Cl)c(S(=O)(=O)N2CCCCC2)c1	-8.5%	?	?	-1.6%	-0.6%	-8.2
COCCn1c(=O)[nH]c2cc(C(=O)N3CCN(c4ccc(Cl)cc4)CC3)ccc2c1=O	0.8%	5.8µM*	6.51µM*	4.4%	-9.8%	9.4
COc1ccc(-c2nc3ccccc3o2)cc1NC(=O)COc1c(C)cc(Cl)cc1Cl	·	2.91µM*	5.17µM*	·	·	·
COc1ccc(C(=O)NCC(=O)OCCOc2ccc(Cl)cc2)cc1OC	-6.6%	-0.3%	-12.8%	-2.5%	1.2%	-55.9*
COc1ccc(/C=C/C(=O)NC2CCCCCCC2)cc1S(=O)(=O)N1CCOCC1	-10.6%	20.6µM*	20.6µM*	?	?	0.0
Cc1cccc(NC(=O)C2CC(O)CN2C(=O)Oc2ccccc2)c1 (configuration not stated)	-2.0%	15.3%	-14.9%	15.0%	11.3%	-6.7
COc1ccc(N(C(=O)c2cccc(C)c2)S(=O)(=O)c2ccc(Cl)cc2)cc1	·	18.4µM*	?	·	·	·
CCN(CC)CCOC(=O)c1c(C)oc2ccc(OC)cc12	-2.4%	-3.6%	-2.4%	-18.1%	?	-85.6*
COc1ccc(CNC(=O)CCc2c(C)c3ccc(OC)c(C)c3oc2=O)cc1OC	·	-27.4%	-22.9%	·	·	·
COc1cc(=O)n2c(c1C(=O)NCc1cccc(F)c1)CCN(Cc1cccnc1)CC2	·	-5.5%	-19.7%	·	·	·
COc1cc(-c2cc(NC=O)c3ncc(-c4cccc(C(=O)N(C)C)c4)n3c2)cc(OC)c1OC	·	?	14.6µM*	-22.7%	-10.0%	1.0
O=C(C1CCCN(Cc2cccc(Cl)c2)C1)N1CCCCC1 (configuration not stated)	-17.9%	?	25.9µM*	-16.6%	-8.7%	5.6

Source: PubChem BioAssay (National Center for Advancing Translational Sciences (NCATS))
